Experimental data published in PubChem BioAssay AID434959 (Broad Institute, 2010).
Screen size: about 30,000 compounds; about 110 (0.37%) were called active.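 Rule for the calls: active = delta delta Cp rounded down to an integer at or above 3, about 3 SD of DMSO wells; inactive = the rest.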 Shown is part of a subset that was picked to be rich in actives.

experiment: YB-1 transcript reduction by qRT-PCR – cell-based, fluorescence, primary screen (AID 434959); conditions: U2OS, qRT-PCR YB-1 vs CDIP delta delta Cp, 16 h; active compounds read high; zero = DMSO, each unit about twofold;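 note: higher means less YB-1 transcript or more CDIP transcript relative to DMSO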

SMILES	delta Cp (YB-1 minus CDIP)
COCCOC(=O)N1C(=O)[C@@]2(c3cc(C#CCC(C(=O)OC)C(=O)OC)ccc31)[C@H](c1ccc(OCCO)cc1)N1[C@H](c3ccccc3)[C@H](c3ccccc3)OC(=O)[C@H]1[C@@H]2C(N)=O	-0.585 (inactive)
C[C@@H]1CN([C@H](C)CO)C(=O)Cc2cc(N(C)C)ccc2O[C@H]1CN(C)C(=O)NC1CCCCC1	-0.109 (inactive)
O=C(N/N=C/[C@H](O)[C@@H](O)[C@H](O)[C@H](O)CO)c1ccccc1O	0.111 (inactive)
Cc1ccc(S(=O)(=O)N(C)C[C@@H]2Oc3ccc(NC(=O)NC4CCCCC4)cc3C(=O)N([C@@H](C)CO)C[C@H]2C)cc1	0.362 (inactive)
C[C@@H]1CN([C@@H](C)CO)C(=O)CCCn2cc(nn2)CO[C@H]1CN(C)Cc1ccc(C(=O)O)cc1	0.212 (inactive)
C[C@H](CO)N1C[C@H](C)[C@H](CN(C)S(=O)(=O)c2ccc(C#N)cc2)Oc2ncc(-c3cccc(F)c3)cc2C1=O	0.397 (inactive)
NC(=S)c1cnn2c(C(F)(F)F)cc(C(F)(F)F)nc12	9.53 (active)
C[C@H](CO)N1C[C@H](C)[C@@H](CN(C)Cc2ccc3c(c2)OCO3)OCc2cnnn2CCCC1=O	-0.135 (inactive)
C[C@@H]1CN([C@@H](C)CO)C(=O)CCCn2cc(nn2)CO[C@H]1CN(C)Cc1cccc2c1OCCCO2	-0.151 (inactive)
C[C@H](CO)N1C[C@H](C)[C@@H](CN(C)Cc2ccc(Cl)c(Cl)c2)Oc2c(NC(=O)C3CCCCC3)cccc2C1=O	-0.923 (inactive)
C[C@@H]1CN([C@H](C)CO)C(=O)c2cc(NC(=O)CCCN(C)C)ccc2O[C@H]1CN(C)Cc1ccc(C(=O)O)cc1	-0.213 (inactive)
COC(=O)[C@]1(Cc2ccccc2CN=[N+]=[N-])N=C(c2ccc(OCCCO)cc2)O[C@@H]1c1ccccc1CN=[N+]=[N-]	0.139 (inactive)
COC(=O)C1=C(N)Oc2cc(C)oc(=O)c2C1c1cccnc1 (stereo unspecified)	-0.311 (inactive)
C[C@H]1CN([C@@H](C)CO)C(=O)c2cccc(NC(=O)NC3CCCCC3)c2O[C@H]1CN(C)CC1CCCCC1	-0.236 (inactive)
C[C@@H]1CN([C@H](C)CO)C(=O)c2cccc(NC(=O)C3CCCCC3)c2O[C@@H]1CN(C)C(=O)NC1CCCCC1	0.413 (inactive)
CC1(C)CC[C@]2(C(=O)O[C@@H]3O[C@H](CO)[C@@H](O)[C@H](O)[C@H]3O)CC[C@]3(C)C(=CCC4[C@@]5(C)CC[C@H](O[C@@H]6O[C@H](C(=O)O)[C@@H](O[C@@H]7OC[C@H](O)[C@H](O)[C@H]7O)[C@H](O)[C@H]6O)C(C)(C)C5CC[C@]43C)C2C1 (stereo partly specified)	0.0826 (inactive)
CC1OC(OC2C(OC3C(O[C@H]4CC[C@@]5(C)C(CC[C@]6(C)C5CC=C5[C@@H]7CC(C)(C)C[C@@H](O)[C@]7(C)CC[C@]56C)C4(C)C)OC(C(=O)O)C(O)C3O)OC(CO)C(O)C2O)C(O)C(O)C1O (stereo partly specified)	0.299 (inactive)
COc1ccc(S(=O)(=O)N(C)C[C@@H]2Oc3ccc(NC(=O)CCC(F)(F)F)cc3C(=O)N([C@@H](C)CO)C[C@@H]2C)cc1	-0.166 (inactive)
Cc1ccc(S(=O)(=O)Nc2cccc3c2O[C@@H](CN(C)S(=O)(=O)c2c(C)noc2C)[C@@H](C)CN([C@H](C)CO)C3=O)cc1	-0.382 (inactive)
Cc1ccc(S(=O)(=O)N(C)C[C@@H]2OCCCC[C@@H](C)Oc3ccc(NS(=O)(=O)c4ccccc4)cc3C(=O)N([C@H](C)CO)C[C@@H]2C)cc1	-0.0955 (inactive)
C[C@H](CO)N1C[C@H](C)[C@H](CN(C)Cc2ccc(-c3ccccc3)cc2)Oc2ccc(NC(=O)Nc3ccc(F)cc3)cc2CC1=O	-0.469 (inactive)
Cc1ccc(S(=O)(=O)N(C)C[C@H]2Oc3c(NC(=O)c4ccc(-c5nccs5)cc4)cccc3C(=O)N([C@H](C)CO)C[C@H]2C)cc1	-0.182 (inactive)
COc1ccc(NC(=O)O[C@H](c2ccc(OCCO)cc2)[C@@H](CCO)OC)cc1	-1.3 (inactive)
C[C@@H]1CN([C@@H](C)CO)C(=O)c2cc(NC(=O)c3ccncc3)ccc2O[C@H]1CN(C)S(=O)(=O)c1ccc(Cl)cc1	-0.0147 (inactive)
C[C@H]1CN([C@@H](C)CO)C(=O)c2cccc(NS(=O)(=O)c3ccc(Cl)cc3)c2O[C@H]1CN(C)Cc1ccc2c(c1)OCO2	0.321 (inactive)
COc1ccc(S(=O)(=O)Nc2cccc3c2O[C@@H](CN(C)C(=O)Nc2ccccc2)[C@@H](C)CN([C@@H](C)CO)C3=O)cc1	-0.0223 (inactive)

SMILES	delta Cp (YB-1 minus CDIP)
C[C@H](CO)N1C[C@H](C)[C@H](CN(C)C(=O)NC2CCCCC2)Oc2c(NC(=O)c3nc4ccccc4s3)cccc2C1=O	0.116 (inactive)
Cc1noc(C)c1NC(=O)N(C)C[C@H]1Oc2c(NS(=O)(=O)c3cccs3)cccc2C(=O)N([C@@H](C)CO)C[C@@H]1C	-0.0216 (inactive)
COc1ccc2nc3c(nc2c1)C(=O)c1ccccc1C3=O	0.188 (inactive)
CNC[C@@H]1Oc2ncc(-c3ccc(F)cc3)cc2C(=O)N([C@H](C)CO)C[C@@H]1C	-0.148 (inactive)
O=C(N/N=C/c1ccc(Oc2ccccc2)cc1)c1ccccn1	-0.417 (inactive)
C[C@H]1CN([C@@H](C)CO)C(=O)c2cc(NC(=O)NC3CCCCC3)ccc2O[C@@H]1CN(C)S(=O)(=O)c1cccs1	0.092 (inactive)
C[C@H]1CN([C@@H](C)CO)C(=O)Cc2cc(N(C)C)ccc2O[C@@H]1CN(C)Cc1ccc(-c2ccccc2)cc1	0.0659 (inactive)
Cc1cc(C(=O)Nc2cccc3c2O[C@@H](CN(C)C(=O)Nc2ccc4c(c2)OCO4)[C@H](C)CN([C@@H](C)CO)C3=O)n(C)n1	-0.0832 (inactive)
C[C@@H]1CN([C@H](C)CO)C(=O)CCCn2cc(nn2)CO[C@@H]1CN(C)Cc1ccccc1C(=O)O	-0.246 (inactive)
C[C@H](CO)N1C[C@H](C)[C@H](CN(C)S(C)(=O)=O)Oc2ncc(C#CCN(C)C)cc2C1=O	0.217 (inactive)
C[C@@H]1CN([C@@H](C)CO)C(=O)Cc2cc(NC(=O)Nc3cccc4ccccc34)ccc2O[C@@H]1CN(C)CC1CCCCC1	0.088 (inactive)
O=C1C2CC3CC1CC(C(=O)O)(C3)C2	0.106 (inactive)
C[C@@H]1CN([C@H](C)CO)C(=O)c2cc(NC(=O)Nc3ccc4c(c3)OCO4)ccc2O[C@H]1CN(C)Cc1ccc(-c2ccccc2)cc1	0.369 (inactive)
C[C@@H]1CN([C@@H](C)CO)C(=O)CCCn2nncc2CO[C@H]1CN(C)C(=O)Nc1ccc(C(F)(F)F)cc1	-0.177 (inactive)
C=C1C2=CC(=O)O[C@@H](c3ccoc3)[C@]2(C)CCC1[C@@]1(C)C=CC(=O)C(C)(C)[C@@H]1CC(=O)OC (stereo partly specified)	0.366 (inactive)
CN1C(=O)C(Cc2ccccc2)(Cc2ccccc2)c2ccccc21	-0.307 (inactive)
C[C@@H]1CN([C@@H](C)CO)C(=O)CCCn2nncc2CO[C@@H]1CN(C)Cc1ccccc1	0.131 (inactive)
O=C(CCCCCCC(=O)Nc1ccccc1O)N/N=C/c1ccc(C(F)(F)F)cc1	-0.34 (inactive)
C[C@@H]1CN([C@@H](C)CO)C(=O)Cc2cc(NC(=O)Nc3ccccc3)ccc2O[C@@H]1CN(C)S(=O)(=O)c1ccc(F)cc1	-0.00869 (inactive)
Oc1cc2c(cc1O)CN(C(=S)NCCc1ccc(Cl)cc1)CCC2	0.367 (inactive)
COC(=O)CCCCCCC(=O)N/N=C/c1ccc(O)c(O)c1O	-0.105 (inactive)
C[C@@H]1CN([C@@H](C)CO)C(=O)CCCn2cc(nn2)CO[C@@H]1CN(C)C(=O)C1CCCCC1	-0.464 (inactive)
CCCN(C)C[C@@H]1OCCCC[C@@H](C)Oc2ccc(NC(=O)CCCN(C)C)cc2C(=O)N([C@H](C)CO)C[C@@H]1C	-0.0474 (inactive)
C[C@@H]1CN([C@H](C)CO)C(=O)c2cccc(NC(=O)Nc3ccc4c(c3)OCO4)c2O[C@@H]1CN(C)Cc1ccccc1	-0.407 (inactive)
C[C@@H]1CN([C@@H](C)CO)C(=O)c2cc(NC(=O)Cc3ccccc3)ccc2O[C@@H]1CN(C)S(=O)(=O)c1ccccc1	0.109 (inactive)
